This note sets out measurements from PubChem BioAssay (NCATS).

Results filed as inconclusive are left out. Activity calls are given as the source filed them. Calls follow the shape of the dose curve; as a rule, active = well fitted cell-killing curve with a large enough effect; inconclusive = small, poorly fitted or top-dose-only effect, or effect the other way; inactive = flat fitted curve, though single readings scatter.

Experiment in all cases: Primary qHTS to identify gynecologic anti-cancer compounds using libraries of approved drugs and bioactive compounds (AID 1345084); also: nearly all actives have a fitted effect of over 55% in size
The subject of experiment [1] is CAOV3. The settings on record: Gynecologic cancer cell panel viability, ATPlite luminescence, 48 h; series mostly up to 57.5 µM. Summed up: (§1)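 Cells, 1,000 per well, were allowed to settle for 16 h at 37 C before compound addition. Five concentrations were tested for 48 h, and viability was read by ATPlite luminescence after 15 min at room temperature.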
In experiment [2] the test system is CASKI. As to conditions: Gynecologic cancer cell panel viability, ATPlite luminescence, 48 h; series mostly up to 57.5 µM. Summed up: as §1
For experiment [3], the system named is Es-2. The settings on record: Gynecologic cancer cell panel viability, ATPlite luminescence, 48 h; series mostly up to 57.5 µM. In outline: as §1
Experiment [4] deals with HeLa. As to conditions: Gynecologic cancer cell panel viability, ATPlite luminescence, 48 h; series mostly up to 57.5 µM. In outline: as §1
In experiment [5] the test system is Hek293T. The settings on record: Gynecologic cancer cell panel viability, ATPlite luminescence, 48 h, control line for the selectivity index; series mostly up to 57.5 µM. Summed up:
as §1

Experiment [6] deals with JEG-3. The settings on record: Gynecologic cancer cell panel viability, ATPlite luminescence, 48 h; series mostly up to 57.5 µM. In outline: as §1
The subject of experiment [7] is PA-1. As to conditions: Gynecologic cancer cell panel viability, ATPlite luminescence, 48 h; series mostly up to 57.5 µM. Summed up: as §1
Experiment [8] has as its system SKOV3. As to conditions: Gynecologic cancer cell panel viability, ATPlite luminescence, 48 h; series mostly up to 57.5 µM. Summed up:
as §1

In experiment [9] the test system is Tov-21-G. As to conditions: Gynecologic cancer cell panel viability, ATPlite luminescence, 48 h; series mostly up to 57.5 µM. In outline: as §1
Experiment [10] relates to OV90. As to conditions: Gynecologic cancer cell panel viability, ATPlite luminescence, 48 h; series mostly up to 57.5 µM. Summed up:
as §1
Potency is read from the fitted curve at half-maximal effect.

As to `Cc1ccccc1N1C(=O)c2cc(S(N)(=O)=O)c(Cl)cc2NC1C` (stereo not drawn), the Potency entry in experiment [1], in experiment [2], in [3], in experiment [4], in experiment [5] and in experiment [6] was “inactive” throughout. Further, the Potency entry in experiment [7], in [8] and in [9] was “inactive” each time.
With `COc1ccc2[nH]cc(CCNC(C)=O)c2c1`, the Potency entry in experiment [1], in experiment [2], in experiment [3], in experiment [4], in [5] and in experiment [6] was “inactive” each time. In addition, the Potency entry in experiment [10], in [7], in experiment [8] and in experiment [9] was “inactive” in each case.
Regarding `Cn1cnc2c1c(=O)[nH]c(=O)n2C`, the Potency entry in [1], in experiment [2], in experiment [3], in experiment [4], in experiment [5] and in experiment [6] was “inactive” throughout. Besides, the Potency entry in experiment [10], in experiment [7], in experiment [8] and in experiment [9] was “inactive” each time.
As for `CCCNCC(O)COc1ccccc1C(=O)CCc1ccccc1` (stereo not drawn), the Potency result in experiment [1], in experiment [2], in experiment [3], in experiment [4], in experiment [5] and in experiment [6] was “inactive” in each case. Moreover, the Potency result in experiment [7] and in experiment [9] was “inactive” each time.
With `C[C@](N)(Cc1ccc(O)c(O)c1)C(=O)O`, the Potency result in experiment [1], in experiment [2], in [3], in experiment [4], in experiment [5] and in experiment [10] was “inactive” each time. In addition, the Potency result in [7], in experiment [8] and in experiment [9] was “inactive” in each case.
Take `N[C@@H](Cc1c[nH]c2ccc(O)cc12)C(=O)O`: the Potency result in [1], in [2], in experiment [3], in experiment [4], in [5] and in [6] was “inactive” each time. Moreover, the Potency entry in [7], in [8] and in experiment [9] was “inactive” throughout.
With `CN1CCC(=C2c3ccccc3CC(=O)c3sccc32)CC1`, the Potency entry in [1], in experiment [2], in [3], in experiment [4], in experiment [5] and in experiment [6] was “inactive” in each case. In addition, the Potency result in experiment [10], in [7], in [8] and in experiment [9] was “inactive” each time.
Take `NS(=O)(=O)c1cc2c(cc1Cl)NCNS2(=O)=O`: the Potency entry in experiment [1], in experiment [2], in experiment [3], in [4], in [5] and in [6] was “inactive” each time. Besides, the Potency result in experiment [10], in [7], in [8] and in [9] was “inactive” in each case.
Turning to `Cc1cnc(C(=O)NCCc2ccc(S(=O)(=O)NC(=O)NC3CCCCC3)cc2)cn1`, the Potency entry in [1], in experiment [2], in [3], in [4], in experiment [5] and in experiment [6] was “inactive” each time. The Potency result in [10], in [7], in experiment [8] and in [9] was “inactive” in each case.
As for `Cc1cn([C@H]2C=C[C@@H](CO)O2)c(=O)[nH]c1=O`, the Potency entry in experiment [1], in experiment [2], in experiment [3], in [4], in experiment [5] and in experiment [6] was “inactive” throughout. Further, the Potency result in [10], in experiment [7], in experiment [8] and in [9] was “inactive” throughout.
In the case of `CC(C)NCC(O)COc1ccc(CCOCC2CC2)cc1` (stereo not drawn), the Potency entry in [1], in [2], in [3], in [4], in experiment [5] and in experiment [6] was “inactive” in each case. The Potency result in [10], in [7], in [8] and in [9] was “inactive” in each case.
For `CS(=O)(=O)Nc1ccc([N+](=O)[O-])cc1Oc1ccccc1`, the Potency entry in experiment [1], in experiment [2], in [3], in experiment [4], in [5] and in experiment [6] was “inactive” throughout. Besides, the Potency result in experiment [10], in [7], in experiment [8] and in experiment [9] was “inactive” throughout.
Turning to `CC(C)(Oc1ccc(C2CC2(Cl)Cl)cc1)C(=O)O` (stereo not drawn), the Potency entry in [1], in experiment [2], in experiment [3], in experiment [4], in experiment [5] and in [6] was “inactive” each time. Moreover, the Potency result in experiment [10], in [7], in experiment [8] and in [9] was “inactive” each time.
As to `Nc1nc2c(ncn2COC(CO)CO)c(=O)[nH]1`, the Potency result in experiment [1], in experiment [2], in experiment [3], in [4], in [5] and in [6] was “inactive” each time. The Potency result in experiment [10], in [7], in [8] and in experiment [9] was “inactive” in each case.
On to `Nc1nnc(-c2cccc(Cl)c2Cl)c(N)n1`, for which the Potency result in experiment [1], in [2], in [3], in experiment [4], in [5] and in experiment [6] was “inactive” throughout. The Potency entry in experiment [10], in experiment [7], in experiment [8] and in experiment [9] was “inactive” each time.
Turning to `O=C(c1ccc(OCCN2CCCCC2)cc1)c1c(-c2ccc(O)cc2)sc2cc(O)ccc12`, the Potency entry in experiment [1], in experiment [2], in experiment [3], in [4], in experiment [5] and in experiment [6] was “inactive” in each case. The Potency result in experiment [10] and in experiment [9] was “inactive” each time.
For `CC(C)(C)C(=O)Oc1ccc(S(=O)(=O)Nc2ccccc2C(=O)NCC(=O)O)cc1`, the Potency entry in [1], in experiment [2], in [3], in experiment [4], in experiment [5] and in experiment [6] was “inactive” throughout. Moreover, the Potency result in experiment [10], in experiment [7] and in experiment [9] was “inactive” each time.
Consider `O=c1c(O)c(-c2ccc(O)c(O)c2)oc2cc(O)cc(O)c12`, for which the Potency result in experiment [1], in experiment [2], in experiment [3], in [5], in [6] and in [8] was “inactive” each time. The Potency result in experiment [9] is “inactive”. For the same compound, the Potency in experiment [4] is 15.8 µM (active).
`CC(C)NCC(O)c1ccc(O)c(O)c1` (stereo not drawn): the Potency result in experiment [1], in experiment [2], in [3], in experiment [4], in experiment [5] and in experiment [6] was “inactive” throughout. Moreover, the Potency result in [8] and in [9] was “inactive” throughout.
Turning to `NCCCCCC(=O)O`, the Potency entry in [1], in experiment [2], in [3], in experiment [4], in experiment [5] and in experiment [6] was “inactive” each time. Moreover, the Potency entry in experiment [10], in experiment [7], in experiment [8] and in experiment [9] was “inactive” in each case.
Consider `CN(CCOc1ccc(NS(C)(=O)=O)cc1)CCc1ccc(NS(C)(=O)=O)cc1`, for which the Potency entry in experiment [1], in experiment [2], in experiment [3], in experiment [4], in [5] and in experiment [6] was “inactive” in each case. The Potency result in experiment [10], in [7], in experiment [8] and in experiment [9] was “inactive” in each case.
As to `COc1ccccc1OCC(O)CN1CCN(CC(=O)Nc2c(C)cccc2C)CC1` (stereo not drawn), the Potency result in experiment [1], in experiment [2], in experiment [3], in experiment [4], in experiment [5] and in [6] was “inactive” throughout. Moreover, the Potency result in [10], in [7], in experiment [8] and in experiment [9] was “inactive” throughout.
